Laboratory results reported in PubChem BioAssay AID588519 (ICCB-Longwood Screening Facility, Harvard Medical School, 2011).
The campaign covered roughly 150,000 compounds. About 1,000 (0.67%) were called active. Cut-off read from the data, not from the text of the source: active = % elongation below about 90%; inactive = the rest, inconclusive results apart. This excerpt belongs to a sample that is enriched for actives.

Target: Genome polyprotein (Poliovirus type 1 (strain Mahoney)) (UniProt P03300)
Assay: inhibitors of poliovirus polymerase RNA elongation – biochemical, fluorescence polarization, total intensity, primary screen (AID 588519); for z-score: compound at 16.7 µg/mL
Details: stronger effect = lower value; for % elongation: compound at 16.7 µg/mL; for z-score: measured here: FP z-score
[1] = measured here: total intensity read-out

Genome polyprotein (Poliovirus type 1 (strain Mahoney)), sequence (P03300 1749-2209 limits assumed): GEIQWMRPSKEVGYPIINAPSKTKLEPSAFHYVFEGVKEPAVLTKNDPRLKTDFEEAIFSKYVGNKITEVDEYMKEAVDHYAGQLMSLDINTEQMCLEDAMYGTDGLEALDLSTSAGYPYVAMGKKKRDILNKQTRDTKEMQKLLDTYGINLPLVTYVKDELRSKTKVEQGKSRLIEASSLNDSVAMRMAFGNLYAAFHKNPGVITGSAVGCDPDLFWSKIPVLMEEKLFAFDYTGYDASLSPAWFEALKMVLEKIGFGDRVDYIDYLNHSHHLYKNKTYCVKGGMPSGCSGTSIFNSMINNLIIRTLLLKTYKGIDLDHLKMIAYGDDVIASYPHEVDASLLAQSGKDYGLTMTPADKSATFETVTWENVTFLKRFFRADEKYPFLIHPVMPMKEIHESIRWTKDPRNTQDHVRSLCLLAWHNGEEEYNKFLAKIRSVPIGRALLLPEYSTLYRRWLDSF

Structure (SMILES) | % elongation | z-score | % elongation [1]
O=c1ccc(-c2ccc(S(=O)(=O)N3CCc4ccccc43)o2)n[nH]1 | 102% (inactive) | 0.6 | 108%
O=C(O)/C=C/c1ccc2c(c1)OCCO2 | 102% (inactive) | 0.1 | 99%
N#Cc1cnn(-c2nc3ccccc3[nH]2)c1N | 105% (inactive) | 0.3 | 104%
COc1ccc(C(C#N)OC(C)=O)c(OCc2ccccc2)c1OC (stereo unspecified) | 105% (inactive) | 0.2 | 102%
COC(=O)C1CCN(S(=O)(=O)c2ccc(Cl)cc2)CC1 | 103% (inactive) | 0.2 | 102%
Cc1c(C=Nc2ccc(S(=O)(=O)N(C)C)cc2)c(O)n(C)c(=O)c1C#N | 104% (inactive) | 0.1 | 114%
O=C(Nc1ccccc1)C(=S)Nc1ccccc1 | 87% (active) | -1.9 | 88%
COC(=O)C1=CN(CCc2ccccc2)C=C(C(=O)OC)C1C(=O)OC | 107% (inactive) | 0.6 | 108%
O=C(CN1CCN(S(=O)(=O)c2ccc3[nH]c(=O)[nH]c3c2)CC1)N1CCCCCC1 | 86% (active) | -1.1 | 93%
CCN1CCN(C(=O)C2CCCCC2C(=O)O)CC1 (stereo unspecified) | 102% (inactive) | 0 | 103%
COc1ccccc1Cn1cccc1C1=NC(C(C)C)CO1 (stereo unspecified) | 101% (inactive) | 0.2 | 103%
CC(C)/C=N/NC(=O)c1ccccc1 | 103% (inactive) | 0.3 | 103%
COC(=O)c1cc(N2CCNCC2)nc2ccccc12 | 88% (active) | -1.4 | 88%
CCOC(=O)c1c(NC(=O)COc2cc(C)ccc2C(C)C)sc(C)c1C | 89% (active) | -2.6 | 88%
CCn1c(=O)cc(O)c2ccccc21 | 115% (inactive) | 1.3 | 123%
COc1ccc(Cl)cc1N(C)C(=O)c1cc2c(=O)oc3ccc(C)cc3c2s1 | 107% (inactive) | 0.4 | 113%
Cc1ccc2oc(=O)c3cc(C(=O)NC4CCCC4)sc3c2c1 | 104% (inactive) | 0.9 | 98%
Oc1c(C(c2cccnc2)N2CCOCC2)ccc2cccnc12 (stereo unspecified) | 85% (inactive) | -2.9 | 110%
COC(=O)c1c(NC(=O)CCCOc2ccccc2)sc2c1CCC(C)C2 (stereo unspecified) | 105% (inactive) | 0.2 | 112%
Sc1ccc2ccccc2c1 | 90% (active) | -1.5 | 91%
COc1nc(NCCO)nc(Nc2ccc(I)cc2C)n1 | 99% (inactive) | -1.2 | 94%
NS(=O)(=O)c1ccc(N=Cc2c(O)n(Cc3ccc4c(c3)OCO4)c(=O)c3ccccc23)cc1 | 100% (inactive) | 0 | 105%
COc1cc(C=Nc2c(C)n(C)n(-c3ccccc3)c2=O)ccc1OC(=O)c1ccco1 | 104% (inactive) | 0.5 | 102%
NC(=O)C1CCN(C(=S)Nc2ccccc2)CC1 | 103% (inactive) | 1.1 | 103%
O=C1c2ccccc2C(=O)N1CC1OCc2ccccc2CO1 | 103% (inactive) | 0.3 | 110%
Cc1cc(N2CCNCC2)nc(C)n1 | 102% (inactive) | 0.1 | 102%
COC(=O)c1cc(-c2cccs2)nc2ccccc12 | 101% (inactive) | -0.1 | 101%
